Screens from PubChem.
Shown is part of a subset that was picked to be rich in hits.
IDE exosite inh – displaces the probe from the exo-site of human IDE. purified IDE, FL-6b probe fluorescence polarization; hits give low values. z-score at 20 µM. 17,000 tested, 6.3% active;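 active means z-score of -3 or lower, meaning strong loss of probe binding signal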;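 further: His-tagged human IDE residues 42-1019 made in E. coli with 30 nM FL-6b probe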
Target sequence (P14735 42-1019 limits assumed): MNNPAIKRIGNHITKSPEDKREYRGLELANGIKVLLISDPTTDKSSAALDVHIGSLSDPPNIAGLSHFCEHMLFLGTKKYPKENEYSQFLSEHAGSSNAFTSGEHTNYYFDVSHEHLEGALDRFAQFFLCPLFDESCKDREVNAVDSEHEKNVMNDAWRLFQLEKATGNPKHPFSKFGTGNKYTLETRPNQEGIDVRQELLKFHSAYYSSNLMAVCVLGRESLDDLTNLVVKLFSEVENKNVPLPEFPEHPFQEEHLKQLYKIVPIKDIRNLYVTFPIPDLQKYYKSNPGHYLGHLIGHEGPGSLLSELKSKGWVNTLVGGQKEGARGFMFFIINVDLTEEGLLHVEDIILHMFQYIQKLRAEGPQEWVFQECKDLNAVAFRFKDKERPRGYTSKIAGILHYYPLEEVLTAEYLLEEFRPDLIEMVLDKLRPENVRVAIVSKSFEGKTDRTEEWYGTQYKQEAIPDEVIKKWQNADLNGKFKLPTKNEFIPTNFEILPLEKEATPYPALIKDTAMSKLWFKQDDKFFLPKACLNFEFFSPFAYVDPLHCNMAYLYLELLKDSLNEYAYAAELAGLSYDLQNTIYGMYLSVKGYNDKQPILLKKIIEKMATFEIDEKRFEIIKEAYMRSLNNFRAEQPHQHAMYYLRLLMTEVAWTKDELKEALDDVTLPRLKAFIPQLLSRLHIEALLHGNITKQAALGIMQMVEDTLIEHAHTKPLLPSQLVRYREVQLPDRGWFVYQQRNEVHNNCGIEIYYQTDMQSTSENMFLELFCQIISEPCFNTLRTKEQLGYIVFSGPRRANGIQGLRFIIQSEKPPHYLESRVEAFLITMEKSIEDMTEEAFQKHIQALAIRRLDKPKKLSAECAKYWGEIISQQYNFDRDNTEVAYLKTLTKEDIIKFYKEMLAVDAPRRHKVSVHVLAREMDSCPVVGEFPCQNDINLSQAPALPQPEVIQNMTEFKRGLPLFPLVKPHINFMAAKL
Numbers without * were called inactive; ! = not confirmed by another sample.

SMILES	IDE exosite inh
COC(=O)C[C@@H]1CC[C@H]2[C@H](COc3ccc(NS(=O)(=O)c4ccc(C)cc4)cc3C(=O)N2C)O1	-0.947
O=C(NC1CCCC1)[C@H]1[C@H](CO)[C@H]2Cn3c(ccc(C4=CCCCC4)c3=O)[C@@H]1N2CC1CC1	-0.417
CC(C)NC(=O)Nc1ccc2c(c1)C(=O)N([C@H](C)CO)C[C@H](C)[C@@H](CN(C)C(=O)C1CCCCC1)OCCCC[C@@H](C)O2	0.377
CO[C@H]1CN(C)C(=O)c2cc(NC(=O)Nc3cc(F)ccc3F)ccc2OC[C@H](C)NC[C@@H]1C	0.19
COCC(=O)N1CC(=O)N2[C@H](CO)[C@@H](c3ccc(C#Cc4cccc(OC)c4)cc3)[C@@H]2C1	-4.46*
O=C(Nc1ccccc1F)N1CC(=O)N2[C@H](CO)[C@H](c3ccc(-c4ccccc4)cc3)[C@@H]2C1	-0.514
O=C(c1ccncc1)N1CC(=O)N2[C@H](C1)[C@H](c1ccc(-c3ccccc3)cc1)[C@@H]2CO	1.31
C(=C\c1ccc(C2[C@H]3CNC[C@@H]2N3Cc2ccccn2)cc1)/c1ccccc1 (stereo not given in full)	-3.77*!
O=C(NC[C@H]1[C@H](c2ccccc2)[C@H](CO)N1CC1CCCC1)C1CC1	3.3
Cc1cccc(-c2ccc([C@@H]3[C@@H]4CN(C(=O)CN(C)C)C[C@H]3N4)cc2)c1	0.219
O=C(c1cccnc1)N1CC(=O)N2[C@@H](CO)[C@@H](c3ccc(-c4cccnc4)cc3)[C@@H]2C1	2.62
CO[C@@H]1CN(C)C(=O)c2ccc(NC(=O)C3CCC3)cc2OC[C@@H](C)N(Cc2ccccn2)C[C@H]1C	1.69
O=C(c1ccc(F)cc1)N1CC(=O)N2[C@H](CO)[C@H](c3ccc(C#CC4CC4)cc3)[C@H]2C1	0.0685
Cc1ccccc1-c1ccc([C@@H]2[C@H](CO)N3CCCCN(C(=O)CN4CCOCC4)C[C@@H]23)cc1	-13.7*
O=C(O)C[C@H]1C[C@H]2c3cc(NC(=O)Cc4ccncc4)ccc3O[C@H]2[C@H](CO)O1	-0.241
COCC(=O)NC[C@@H]1[C@H](c2ccccc2)[C@@H](CO)N1C(C)=O	1.87
OC[C@H]1[C@H](c2ccc(C#CC3CCCC3)cc2)[C@@H]2CN(CCC(F)(F)F)CCCCN12	4.27
O=C(Cc1ccccc1)N1CC(=O)N2[C@@H](CO)[C@H](c3ccc(C#Cc4ccccc4)cc3)[C@@H]2C1	-2.76
Cn1cnc(S(=O)(=O)N2CCCCN3[C@@H](CO)[C@H](c4ccc(-c5ccccc5)cc4)[C@@H]3C2)c1	-0.126
Cc1ccccc1-c1ccc(C2[C@H]3CNC[C@@H]2N3Cc2ccc3c(c2)OCO3)cc1 (stereo not given in full)	-0.767
COc1ccccc1-c1ccc([C@@H]2[C@H]3CN(C(=O)c4cccnc4)CCCCN3[C@H]2CO)cc1	-4.67*
O=C1CNC[C@H]2[C@@H](c3ccc(C#CC4CCCCC4)cc3)[C@@H](CO)N12	0.68
N#C[C@H]1[C@H](c2ccccc2)[C@H](CO)N1S(=O)(=O)c1ccc(F)cc1	2.35
COc1ccc(-c2ccc([C@@H]3[C@@H](CO)N4C(=O)CN(C(=O)C5CCCC5)C[C@@H]34)cc2)cc1	-0.907
Cc1ccccc1-c1ccc([C@H]2[C@H]3CN(S(=O)(=O)c4cn(C)cn4)CCCCN3[C@H]2CO)cc1	-3.62*
SMILES	IDE exosite inh
Cc1ccccc1-c1ccc([C@H]2[C@H]3CN(CC4CCOCC4)CCCCN3[C@H]2CO)cc1	-6.86*
O=C(NC1CCCCC1)N1CC2(C1)[C@H](c1ccccc1)[C@H](CO)N2CC1CCCC1	0.347
CN1C(=O)c2cc(NC(=O)Cc3cccs3)ccc2OC[C@@H]2O[C@@H](CC(=O)NCCCN3CCOCC3)CC[C@H]21	-1.04
COc1ccccc1NC(=O)N1C[C@@H](O)COC[C@@H]2O[C@H](CC(=O)NCCc3ccncc3)CC[C@H]21	0.856
CCCC#Cc1ccc([C@H]2[C@@H](CO)N3CCCCN(S(C)(=O)=O)C[C@@H]23)cc1	1.36
O=C(Nc1ccccc1F)N1CCCCN2[C@@H](CO)[C@@H](c3ccc(C#Cc4cccnc4)cc3)[C@@H]2C1	-0.0435
O=C(Cc1cccnc1)N1CC(=O)N2[C@@H](CO)[C@@H](c3ccc(C#CC4CC4)cc3)[C@@H]2C1	-1.12
CCCC#Cc1ccc([C@H]2[C@H]3CN(C(=O)c4ccccn4)CC(=O)N3[C@H]2CO)cc1	2.58
CCS(=O)(=O)N1CCC2(CC1)CN[C@@H](CO)c1c2c2ccc(OC)cc2n1C	0.0577
O=C1CN(Cc2ccccc2)C[C@H]2[C@H](c3ccc(Br)cc3)[C@H](CO)N12	2.73
O=C(Nc1ccccc1F)N1CCCCN2[C@H](C1)[C@@H](c1ccc(C#Cc3cccnc3)cc1)[C@@H]2CO	-5.14*
COc1cccc(C#Cc2ccc([C@@H]3[C@@H](CO)N4C(=O)CN(C(=O)Cc5cccnc5)C[C@@H]34)cc2)c1	-1.37
COCC(=O)NC[C@H]1N[C@H](CO)[C@H]1c1ccc(-c2ccccc2F)cc1	-3.27*
COc1ccc2c3c([nH]c2c1)[C@@H](CO)N(S(=O)(=O)c1cn(C)cn1)CC31CCN(CC2CCCCC2)CC1	0.133
Cc1ccccc1-c1ccc([C@H]2[C@@H](CO)N3CCCCN(S(C)(=O)=O)C[C@@H]23)cc1	-2.31
O=C(C[C@H]1CC[C@@H]2[C@H](COC[C@H](O)CN2C(=O)c2cnccn2)O1)N1CCN(c2ccccc2)CC1	1.74
CCC(=O)N1[C@H](CNC(=O)COC)[C@@H](c2ccc(-c3ccccc3)cc2)[C@@H]1CO	-3.46*
O=S(=O)(Cc1ccccc1)N1[C@H](CO)[C@@H](c2ccccc2)C12CN(CCC(F)(F)F)C2	1.14
CCC(=O)N1CC2(C1)[C@@H](c1ccc(-c3cccc(C)c3)cc1)[C@@H](CO)N2S(C)(=O)=O	-3.27*
CCCC(=O)Nc1ccc2c(c1)C(=O)N(C)[C@H]1CC[C@H](CC(=O)N3CCCCC3)O[C@H]1CO2	-0.591
N#C[C@H]1[C@H](c2ccccc2-c2cccc(F)c2)[C@@H](CO)N1C(=O)C1CCCCC1	1.09
CCCNC(=O)N1[C@@H](CO)[C@@H](c2ccc(C3=CCCC3)cc2)[C@@H]1CNC(=O)CC	5.03
CCC(=O)N1CC(=O)N2[C@@H](CO)[C@H](c3ccc(C#Cc4cccc(OC)c4)cc3)[C@@H]2C1	-9.1*
COCC(=O)N1CC(=O)N2[C@H](C1)[C@@H](c1ccc(C#Cc3cccnc3)cc1)[C@@H]2CO	-0.0665
C/C=C/c1ccc([C@@H]2[C@@H](CO)N(C(C)=O)[C@H]2CN(CCC)C(C)=O)cc1	4.83
CC(=O)N1CCCCN2[C@@H](CO)[C@@H](c3ccc(-c4cccc(C)c4)cc3)[C@@H]2C1	-2.41
c1ccc(CN2C[C@@H]3N[C@H](C2)C3c2ccc(-c3ccncc3)cc2)cc1 (stereo not given in full)	2.42
CCS(=O)(=O)N1CC(=O)N2[C@H](C1)[C@@H](c1ccc(-c3ccc(C)cc3)cc1)[C@@H]2CO	0.295
O=C(C1CCCCC1)N1CC(=O)N2[C@H](CO)[C@@H](c3ccc(C#Cc4cccc(F)c4)cc3)[C@H]2C1	-0.723
